Shown are actives, neighbours in structure and some others; about 3.2% of the full set was active somewhere.
APOBEC3A inh: human APOBEC3A DNA deaminase inhibition; P31941; inhibition, % at 20 µM; recombinant A3A, FAM/TAMRA ssDNA deamination fluorescence; AID 493011; actives 0.41% (n = 330,000);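 active = at least 40% inhibition at 20 µM here, with at most 30% in a related deaminase screen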;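 also: plate controls were A3A with DMSO for no effect and wells lacking A3A enzyme for full effect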
Target sequence (P31941 whole entry, looked up): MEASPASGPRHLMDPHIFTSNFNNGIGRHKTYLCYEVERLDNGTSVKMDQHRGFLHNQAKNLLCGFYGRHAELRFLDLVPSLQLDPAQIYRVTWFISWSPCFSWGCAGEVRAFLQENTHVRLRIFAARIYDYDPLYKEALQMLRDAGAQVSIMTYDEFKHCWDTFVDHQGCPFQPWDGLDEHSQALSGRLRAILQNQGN
A3G deaminase: inhibitors of human APOBEC3G DNA deaminase. inhibition, % at 20 µM. actives 0.28% (n = 330,000). Q9HC16. recombinant A3G, ssDNA deamination FAM/TAMRA fluorescence;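 active = inhibition of at least 40% at 20 µM, with no more than 30% in the related APOBEC3A deaminase screen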;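 also: plate controls were DMSO wells with A3G for no effect and wells lacking A3G enzyme for full effect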
AHR act: activates the human aryl hydrocarbon receptor | P35869 | AHR-responsive luciferase reporter cells, luminescence | activation, % at 5 µM | actives 2.5% (n = 320,000); in the data active = activation above about 47%;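 also: 0% = vehicle wells and 100% = reference agonist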
NTR1 ag: activates human neurotensin receptor 1 | P30989 | NTR1-U2OS beta-arrestin-GFP spot imaging, agonist mode | activation, % at 20 µM | actives 0.17% (n = 330,000) | AID 493036;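 active = activation at or above 40% of the spot to cytoplasm intensity ratio, with at least 20 cells analyzed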;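 also: 0% = DMSO without peptide and 100% = 100 nM NTR1 peptide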
Starred values were filed as active, the others as inactive.

SMILES	APOBEC3A inh	A3G deaminase	AHR act	NTR1 ag
CNC(=O)c1[nH]cnc1C(=O)Nc1cccc(Cl)c1	2	-4	55*	0
CCn1cc(C(=O)NCC(OC)OC)c(=O)c2cc(S(=O)(=O)N3CCCC3)ccc21	-3	-5	1	0
O=C(NNS(=O)(=O)c1ccccc1)c1cc2cc3ccccc3nc2s1	-4	-5	36	-1
CC(C)(C)c1nnc(NC(=O)COc2ccc3c(c2)OCO3)s1	-4	-6	60*	3
Cc1cccc(Nc2nnc(SC/C(O)=C(\C#N)c3nc4ccccc4[nH]3)s2)c1	-2	-3	36	1
CCn1c(CCc2nc3ccccc3[nH]2)n[nH]c1=S	-2	19	0	1
CC(=O)c1ccc(N2CCN(S(=O)(=O)c3cc4[nH]c(=O)c(=O)[nH]c4cc3C)CC2)cc1	-1	-9	47*	-3
O=c1c2ccccc2nnn1CSc1ccccc1	-1	-9	60*	1
S=C(NCc1ccco1)NCC(c1ccco1)N1CCCCC1 (stereo not drawn)	-1	3	1	1
CCCCOC(=O)c1ccc(NC(=O)CSC2=Nc3ccccc3C3CC=NN23)cc1 (stereo not drawn)	-2	-4	14	7
c1ccc(-c2cc3c(ccc4nonc43)nn2)cc1	-1	-2	48*	1
NS(=O)(=O)c1ccc(CNC(=O)/C=C/c2cccc([N+](=O)[O-])c2)cc1	-3	-5	0	1
COc1ccc(C(=O)Nc2nc(CC(=O)NCCc3ccccc3)cs2)cc1	-3	-5	48*	1
CCOC(=O)c1[nH]c2cc3c(cc2c1NC(=O)CN1CCCC1)OCO3	-3	-6	58*	2
COc1ccc(NC(=O)CSc2nc(N)c(C(=O)Nc3ccc(N(C)C)cc3)s2)cc1	-8	-10	50*	0
O=C1c2ccccc2C(=O)c2c(Nc3ccc(CCO)cc3)ccc(O)c21	-2	-1	69*	11
CCN1C(=NCc2cccc(Cl)c2)N[C@@H](c2cccc(F)c2)C(C(=O)OC)=C1C	5	1	-2	3
Cc1cc2n(n1)SC(Nc1cc(Cl)ccc1Cl)N2 (stereo not drawn)	-3	-3	63*	2
Cc1ccccc1-n1cc(CNC(=O)CCc2nnc(CCc3ccccc3)o2)cn1	-4	5	4	-2
COc1ccc(-c2nnc(OCc3ccccc3)c3ccccc23)cc1	-3	-10	56*	12
COc1ccc(-c2cc3ccc(F)cc3cn2)cc1	0	2	47*	-2
O=C(CC1(O)C(=O)Nc2ccccc21)c1ccccc1O (stereo not drawn)	-1	-5	11	-1
CCc1ccc(Nc2ncccc2C#N)cc1	-6	-4	52*	0
Cc1ccc(Cl)cc1N1CCN(S(=O)(=O)c2cc3c(cc2C)NC(=O)CO3)CC1	-1	-8	-1	12
O=C(NCCCn1ccnc1)c1csc2ccccc12	-1	-3	52*	0
SMILES	APOBEC3A inh	A3G deaminase	AHR act	NTR1 ag
COc1ccc(C)cc1NC(=O)C1CCN(S(=O)(=O)c2ccc3c(c2)C(C)(C)C(=O)N3C)CC1	2	4	20	-1
Cc1cccc(-c2cc3c(N=O)c4ccccc4c-3n[nH]2)c1	1	-4	127*	4
Nc1c(-c2ccccn2)cnn1-c1nc(-c2ccc(F)cc2)cs1	-4	-4	63*	9
Cc1cccc(N=C2NC(=O)/C(=C\c3cccs3)S2)c1	-4	-6	32	1
Cc1ccc(/C=N/NC(=O)NC2CCCCC2)o1	-5	-8	22	-1
Cn1cnc(C(=O)N2CCc3ccccc3C2)c1C(=O)N1CCc2ccccc2C1	52	40	2	1
Cc1ccccc1-n1c(SCC(=O)N/N=C/c2sccc2C)nc2ccccc2c1=O	2	-5	14	2
Cc1ccc(NC(=O)N(Cc2cccs2)Cc2cc3cc4c(cc3[nH]c2=O)OCO4)cc1	-3	-5	19	3
Cn1c(=O)c2sc3c(c2n(CC(=O)Nc2ccccc2)c1=O)COC(C)(C)C3	-3	-5	3	0
Cc1nn(-c2ccccc2)c2sc(C(=O)NNC(=O)COc3cccc4ccccc34)cc12	0	-3	34	6
CC(C)c1ccc(NC(=O)c2csnn2)cc1	5	-6	8	2
Cc1ccc(-c2[nH]c3cc(C(N)=O)ccc3c(=O)c2O)cc1	1	1	66*	-3
C=CCOc1cccc(C(=O)/C=C2/C(=O)Nc3ccccc32)c1	-1	-7	32	66*
COc1ccc(S(=O)(=O)Cc2ccc(C(=O)N3CCN(c4ccccn4)CC3)o2)cc1	0	-2	18	0
Cc1cc(C)nc(SCC(=O)N2CCc3ccccc32)n1	-4	-1	73*	0
CCC(C)c1ccccc1N1CC(C(=O)Nc2cc(S(=O)(=O)N3CCOCC3)ccc2OC)CC1=O (stereo not drawn)	-2	-4	0	-1
CCS(=O)(=O)Nc1ccc(-c2nc3cccnc3s2)cc1	-6	-11	66*	-2
O=C(CCN1N=C(c2ccccc2)CCC1=O)NCC1COc2ccccc2O1 (stereo not drawn)	0	0	2	-1
CCOC(=O)C(C(=O)OCC)N(C#N)c1nc(SC)nc(N(C)C)n1	3	-1	62*	1
COc1cccc(N=Nc2ccc3ccccc3c2O)c1	-1	10	78*	5
Cn1nc(C(F)(F)F)c2cc(C(=O)Nc3ccc(Cl)cc3)sc21	2	-1	64*	13
O=C(Nc1ccc(F)c(Cl)c1)C1CCCN(c2cnccn2)C1 (stereo not drawn)	-3	-4	73*	0
Cc1cc(C)c(S(=O)(=O)NCc2cccnc2)c(C)c1	2	0	1	-2
CC(C)c1ccc(NC2CCCN(C(=O)c3n[nH]c4c3CCC4)C2)cc1 (stereo not drawn)	-8	-7	12	1
Oc1ccc(Nc2nc(-c3ccc4ccccc4c3)cs2)cc1	0	-7	64*	10
SMILES	APOBEC3A inh	A3G deaminase	AHR act	NTR1 ag
CCc1ccccc1NC(=O)NCc1ccc2c(c1)OCO2	-3	-7	68*	-1
Nc1[nH]n(-c2ccccc2)c(=O)c1N=Nc1ccc2c(c1)OCCO2	-3	-13	24	4
Cc1cccc(NC(=O)C(=O)NCC2CCCO2)c1 (stereo not drawn)	-1	-13	13	1
COc1ccc(C2=NN(C(=O)c3ccco3)C(c3ccco3)C2)cc1OC (stereo not drawn)	0	-5	2	1
O=C(N/N=C/c1c(-c2ccccc2)[nH]c2ccccc12)c1cccnc1	2	-1	73*	0
COc1ccnc(N2CCN(c3ccc(Cl)cc3)CC2)c1C#N	-8	-8	11	6
O=C(CCNC(=O)c1ccc(Cl)cc1)NCc1ccco1	-2	-4	1	-1
Brc1cc2[nH]cnc2c2ccccc12	1	-3	63*	2
CC(=O)N1CCOc2ccc(S(=O)(=O)N3CCC(C(=O)NCc4ccc(F)cc4)CC3)cc21	-4	4	-2	-1
CCOC(=O)[C@@H]1[C@H]2COc3cc(OC)ccc3[C@@H]2N2C(=O)N(c3cccc(F)c3)C(=O)[C@@]12C	-2	-2	51*	0

Bioassay records (PubChem BioAssay)
